In all, about 330,000 compounds went through this assay and about 1,900 (0.58%) were called active. About 4% were inconclusive and are not listed. The list is a sample of the results. Measured potencies and affinities stand elsewhere. A number with no mark means an inactive call. No stated cut-off is given here; in the data, inconclusive means inhibition above about 70% without an active follow-up result; inactive means below that.
Assay: M. tuberculosis growth inhibition, HTS (AID 449762);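 further: bacterial growth assessed after seven days of incubation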
Details: M. tuberculosis H37Rv growth inhibition, 7H9 media; at 25 µM; stronger effect = higher value

Structure (SMILES)	inhibition
Cc1nc(C)c(C(=O)OCC(=O)NCc2ccccc2Cl)s1	3.01%
CCOC(=O)c1cnc2ccc(OCC)cc2c1N1CCN(C)CC1	4.95%
CCOC(=O)c1cnc2ccc(OCC)cc2c1N1CCN(c2ccccc2OC)CC1	63.7%
C=CCN(CC(=O)NCc1ccccc1)C(=O)c1csnn1	-1.06%
O=C(O)C1CC=CCC1C(=O)NCCCN1CCCC1=O (centres undefined)	-30.3%
O=C(O)c1ccc(-[n+]2c(-c3ccccc3)cc(-c3ccccc3)cc2-c2ccccc2)cc1	-13.1%
O=C([O-])c1ccc(-[n+]2c(-c3ccccc3)cc(-c3ccccc3)cc2-c2ccccc2)cc1	55.9%
Cc1ccc(-c2cc(-c3ccc(C)cc3)[n+](-c3ccc(C(=O)O)cc3)c(-c3ccc(C)cc3)c2)cc1	6.26%
O=[N+]([O-])c1ccc(-[n+]2c(-c3ccccc3)cc(-c3ccccc3)cc2-c2ccccc2)cc1	8.42%
Cc1ccc(-c2cc(-c3ccccc3)cc(-c3ccccc3)[n+]2-c2ccc(C(=O)O)cc2)cc1	-6.06%
O=[N+]([O-])c1ccc2nc(-[n+]3c(-c4ccccc4)cc(-c4ccccc4)cc3-c3ccccc3)[nH]c2c1	27.2%
CC(C)(C)OC(=O)[C@H](Cc1ccccc1)NC(=O)c1nc[nH]c1C(=O)N[C@@H](CCCCN)C(=O)OC(C)(C)C	-1.19%
CC(Cc1ccco1)NC(=O)c1ccc(C(F)(F)F)cc1 (centres undefined)	4.71%
COc1ccc(Cl)cc1NC(=O)NCCN1CCNC1=O	0.11%
COc1ccc(/C(N)=N/OC(=O)CCCc2ccccc2)cc1OC	14.8%
O=C(O)c1cccc(NC(=O)c2cc(S(=O)(=O)N3CCOCC3)cs2)c1	-7.54%
CCOC(=O)N1CCC(N(CCN(C)C)C(=S)Nc2ccccc2OCC)CC1	7.57%
CC1CCC(NCc2ccco2)CC1 (centres undefined)	-0.39%
CCC1=C(OC(=O)N(CC)CC)N2C(=O)OC(=NCCc3c[nH]c4ccccc34)[C@]2(Cc2ccccc2)[C@H]2C1=CC[C@H]1C(=O)N(CC)C(=O)[C@H]12	-7.04%
CCC1=C(OC(=O)N(CC)CC)N2C(=O)OC(=NCCc3c[nH]c4ccccc34)[C@]2(Cc2ccccc2)[C@H]2C1=CC[C@H]1C(=O)N(C)C(=O)[C@H]12	68.8%
O=C(NCC1CCCO1)C(=O)N/N=C/c1c(F)cccc1Cl (centres undefined)	5.59%
NC(N)=Nc1nc2ccccc2o1	4.74%
CCCCN(C(=O)c1cnccn1)c1c(N)n(CCC)c(=O)[nH]c1=O	-6.33%

Structure (SMILES)	inhibition
CCC(=O)c1ccc(OCC(O)CN2CCN(c3ccccn3)CC2)cc1 (centres undefined)	4.67%
N#Cc1ccc(OCC(O)CN2CCN(CC(O)COc3ccc(C#N)cc3)CC2)cc1 (centres undefined)	-5.84%
OC(CN1CCN(c2ncc(C(F)(F)F)cc2Cl)CC1)c1ccccc1 (centres undefined)	32.4%
CCC(=O)c1ccc(OCC(O)CN2CCN(c3ccc(F)cc3)CC2)cc1 (centres undefined)	-1.98%
O=[N+]([O-])c1cc([N+](=O)[O-])c(Oc2cc(F)ccc2F)cc1NN1CCCCC1	5.39%
O=C(NCCc1ccccc1)C(=O)c1cn(CC(=O)N2CCCC2)c2ccccc12	-0.08%
COc1cc(NC(=O)c2cccnc2SC)cc(OC)c1OC	-4.5%
Cc1cccc(NC(=O)c2nc[nH]c2C(=O)N(C)Cc2ccccc2)c1	27.5%
COc1cc(OC)cc(C(=O)N[C@H](C(=O)NC23CC4CC(CC(C4)C2)C3)C(C)C)c1	-8.25%
CCCCCN(C(=O)CCC(=O)OCCOc1cccc(C)c1)c1c(N)n(CCCC)c(=O)[nH]c1=O	44.3%
CCOc1cc(Cl)c(NC(C)=O)cc1OCC	-1.54%
CCOc1cc(NC(=S)Nc2ccc(Cl)cc2)c(OCC)cc1NC(C)=O	-3.61%
CC(=O)c1cccc(NC(=O)C(C)OC(=O)c2ccc(Br)o2)c1 (centres undefined)	4.17%
CCOC(=O)C1CCN(c2cc3c(cc2NC(=O)c2ccccc2F)n(C)c(=O)n3C)CC1	4.71%
CCOC(=O)C1CCN(c2cc3c(cc2NC(=O)c2ccccc2)n(C)c(=O)n3C)CC1	-3.19%
CCc1ccc(NC(=O)C2C3C=CC(C4CC34)C2C(=O)O)cc1 (centres undefined)	4.87%
CCCCCCNC(=O)C(=O)NCCc1ccc(Cl)cc1	-8.55%
CCCCCc1ccc(CC(=O)O)cc1	-9.58%
NS(=O)(=O)c1cc(C(=O)OC2CCOC2=O)ccc1Cl (centres undefined)	-0.59%
N/C(=N\OC(=O)c1ccc2c(c1)OCO2)c1ccc([N+](=O)[O-])cc1	0.35%
CS(=O)(=O)O/N=C1\CCCCC1c1ccc([N+](=O)[O-])cc1[N+](=O)[O-] (centres undefined)	11.2%
COc1ncnc2c1sc1nc(-c3ccccc3)c3c(c12)CCCC3	2.95%
CCN(CC)CCNc1ncnc2c1sc1nc(N3CCOCC3)c3c(c12)CCCC3	13.5%

Structure (SMILES)	inhibition
Cc1nc(-c2c(C(=O)NNC(=O)Nc3c(C)cccc3C)noc2C)cs1	-5.09%
COc1ccc(OC)c(C(=O)NC2CC(C)(C)Cc3c2cnn3-c2ccccc2)c1 (centres undefined)	12.2%
CC(C)CC(=O)Nc1cccc(NC(=O)c2ccccc2Cl)c1	0.24%
COc1ccc(CSc2nc3ccccc3c(=O)[nH]2)cc1F	2.06%
Cn1cc(C=C2C(=O)NC(=O)NC2=O)c2ccccc21	-7.12%
COc1ccc(N2C(=O)NC(=O)/C(=C\c3cn(C)c4ccccc34)C2=O)cc1	3.04%
COC(=O)c1ccc(C(c2c(N)n(CC(C)C)c(=O)[nH]c2=O)N2CCN(c3ccccc3)CC2)cc1 (centres undefined)	7.1%
CCOC(=O)CC(=O)CSc1nnc2c(n1)[nH]c1ccccc12	7.32%
COc1ccc(C2CC(c3c(Cl)cccc3Cl)n3nc(N)nc3N2)cc1 (centres undefined)	-4.95%
Cc1cc(C)nc(NC(=S)NC(=O)c2ccccc2)n1	-0.74%
CC1CCN(C(=O)C2CCC(CNc3c(N4CCCCC4)c(=O)c3=O)CC2)CC1 (centres undefined)	-6.49%
O=C(C1CCC(CNc2c(N3CCCCC3)c(=O)c2=O)CC1)N1CCCC1 (centres undefined)	-1.43%
CC(=O)NCC1CCCN(C(=O)c2ccc(OC3CCN(Cc4ccccn4)CC3)cc2)C1 (centres undefined)	8.85%
CC(Oc1ccc2c3c(c(=O)oc2c1)CCC3)C(=O)NC1CCN(Cc2ccccc2)CC1 (centres undefined)	5.54%
O=C(NCc1ccccc1Cl)c1ccc(S(=O)(=O)Nc2cccc(C(F)(F)F)c2)cc1	-11.7%
S=C(NCc1cccnc1)Nc1ccc(Oc2ccccc2)cc1	4.52%
Clc1ccc(-c2nc(N3CCCCC3)nc3ccccc23)cc1	8.31%
c1ccc(-c2nc(N3CCCCC3)nc3ccccc23)cc1	36.9%
COc1cc(OC)cc(C(=O)Nc2cccc(-c3ccc(N4CCOCC4)nn3)c2)c1	-3.98%
COc1ccc(C(=O)NNC(=O)c2ccc(S(=O)(=O)N3CCOCC3)cc2)cc1	0.01%
CCCN1C(=O)C2(SC(NC(C)=O)=NN2C(C)=O)c2cc(C)ccc21 (centres undefined)	-6.76%
COc1cc(F)ccc1S(=O)(=O)N1CCN(C23CC4CC(CC(C4)C2)C3)CC1	9.71%
COc1ccc(OC)c(S(=O)(=O)N2CCN(C34CC5CC(CC(C5)C3)C4)CC2)c1	2.72%

Structure (SMILES)	inhibition
NC(=S)N=Nc1c(O)[nH]c2ccccc12	-9.66%
Oc1[nH]c2ccc(Br)cc2c1N=NC(=S)N1CCOCC1	7.05%
CCCc1cc(C(=O)Nc2ccc(C(C)=O)cc2)no1	29.9%
CCc1ccc(NC(=O)c2cc(CC(C)C)on2)cc1	4.83%
CCOc1ccc(C(=S)N2CCN(C)CC2)cc1	-1.09%
CCc1nc(C)cn1S(=O)(=O)c1cc(Cl)c(OC)cc1Cl	-6.76%
CCN(CC)C(=O)c1ccc2c(c1)N(Cc1ccccc1)C(=O)CS2=O (centres undefined)	0.11%
Cc1ccc(C(=O)Nc2cccc(C(F)(F)F)c2)cc1NC(=O)c1nccn1C	-2.57%
CC(=O)c1ccccc1NC(=O)COC(=O)CCC1CCCC1	9.67%
CC(C)/C=C1\CC/C(=C\c2cccnc2)C1=O	11%
O=C1/C(=C/c2cccnc2)CC/C1=C\c1cccnc1	-0.97%
COc1cc(/C=C/C(=O)OC(C)C(=O)Nc2ccc(Cl)cn2)ccc1OC(F)F (centres undefined)	28.3%
COc1ccc(Nc2nc(Cl)nc(NCc3ccco3)n2)c(OC)c1	-5.12%
Cc1noc(NS(=O)(=O)c2ccc(NC(=O)/C=C/c3ccc(C(C)C)cc3)cc2)c1C	-12.3%
CC(C)N1C(=O)S/C(=C\c2ccc(-c3ccc(Cl)c(C(=O)O)c3)o2)C1=O	4.73%
CCN(CC)c1ccc(C=C2C(=O)N(C)C(=S)N(C)C2=O)o1	1.5%
CC(=O)c1ccc(OCC(=O)N2CCCC2c2ccc3c(c2)OCCCO3)cc1 (centres undefined)	-12.4%
NC(=O)CN1CCCC1c1ccc2c(c1)OCCO2 (centres undefined)	-1.31%
CCc1nnc(NC(=O)CN2CCN(Cc3cccc(F)c3)CC2)s1	13.7%
COc1ccc(NS(=O)(=O)c2cccc(C(=O)NCc3ccccn3)c2)cc1	-5.64%

— PubChem BioAssay AID449762 (Southern Research Specialized Biocontainment Screening …, 2010)
